Only some compounds are listed: those with a hit (about 11% of all), similar ones and a draw of the others.
KDM4E inh – qHTS Assay for Inhibitors of Human Jumonji Domain Containing 2E (JMJD2E). 1.6% of 230,000 active. Potency, µM (titrated, usually from 57.1 µM), without a hit: at the highest dose activity change, negative = inhibition, hits mostly inhibitors. JMJD2E catalytic domain, FDH-coupled NADH fluorescence (FDH is formaldehyde dehydrogenase). Lysine-specific demethylase 4E (Homo sapiens), B2RXH2. AID 2147, 2009;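 note: potency is the fitted concentration of half-maximal effect; 0% = wells with enzyme and -100% = buffer wells without enzyme; nearly all actives have a fitted effect of over 50% in size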
PNC assembly inh – High Content Assay for Compounds that inhibit the Assembly of the Perinucleolar Compartment; PC3M PTB-GFP, PNC prevalence imaging, 16 h; stronger effect = lower value; activity change (PNC), negative = inhibition, % at 10 µM; 3.1% of 140,000 active;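 active = readout at or below -70, meaning at least 70% loss of cells showing the perinucleolar compartment, a nuclear body marking cancer cells; inconclusive = readout between -30 and a set limit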;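 note: plate controls were DMSO wells for no effect and camptothecin positive control wells for full effect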
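Read-out is percentage of cells bearing a perinucleolar compartment, from automated 20x imaging of fixed, Hoechst-stained PC3M PTB-GFP cells. Cells were seeded 4 h, then exposed 16 h to compound (23 nl of library stock) in duplicate plates.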
HPGD block – qHTS Assay for Inhibitors of HPGD (15-Hydroxyprostaglandin Dehydrogenase). purified HPGD, NADH fluorescence kinetic, PGE2 substrate. Potency, µM, without a hit: at the highest dose activity change, negative = inhibition, usual class: inhibitors. AID 894, 2007. 15-hydroxyprostaglandin dehydrogenase [NAD(+)] (Homo sapiens), P15428. 4.3% of 150,000 active; note: potency is the fitted concentration of half-maximal effect
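NADH formation kinetics: reaction with 30 uM PGE2 and 1 mM NAD+ (final), 20 nM enzyme, Tris-HCl pH 8 with Tween 20, after 15 min compound preincubation at room temperature. Fluorescence change, last versus first of five reads.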
ALDH1A1 inh – qHTS Assay for Inhibitors of Aldehyde Dehydrogenase 1 (ALDH1A1) | Aldehyde dehydrogenase 1A1 (Homo sapiens), P00352 | Purified ALDH1A1, NADH fluorescence, propionaldehyde substrate | Potency, µM (series often up to 75.3 µM), for the others: top-dose activity, negative = inhibition, hits mostly inhibitors | 7.3% of 220,000 active | AID 1030, 2008;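 note: potency is the fitted concentration of half-maximal effect; plate controls were no enzyme wells and a reference inhibitor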
Target sequence (P00352 whole entry, looked up): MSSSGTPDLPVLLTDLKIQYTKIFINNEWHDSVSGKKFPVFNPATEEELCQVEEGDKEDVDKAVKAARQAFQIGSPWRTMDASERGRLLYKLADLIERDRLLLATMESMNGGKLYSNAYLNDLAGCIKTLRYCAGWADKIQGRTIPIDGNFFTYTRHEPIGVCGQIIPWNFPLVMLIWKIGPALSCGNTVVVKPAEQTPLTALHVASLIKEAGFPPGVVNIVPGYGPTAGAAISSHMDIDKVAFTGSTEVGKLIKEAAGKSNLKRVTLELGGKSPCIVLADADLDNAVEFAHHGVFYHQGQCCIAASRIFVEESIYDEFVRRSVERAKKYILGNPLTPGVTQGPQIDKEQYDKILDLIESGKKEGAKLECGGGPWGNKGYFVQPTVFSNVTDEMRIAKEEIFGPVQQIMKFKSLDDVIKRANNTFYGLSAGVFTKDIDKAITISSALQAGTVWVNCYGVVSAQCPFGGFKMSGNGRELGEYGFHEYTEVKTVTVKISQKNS
Starred values were filed as active, the others as inactive; [ ] = another dose, or the depositor's remark. Unless noted, calls come from the whole dose curve; as a rule, active = well fitted inhibition curve with a large enough effect (not every such curve was filed as active); inconclusive = small, poorly fitted or top-dose-only effect, or another doubt; inactive = no such curve, though single readings can be large or run the other way. Unless noted, % is set by controls: 0 for no effect and ±100 for the full control effect.

Screening O[C@@H]([C@H](O)[C@@H](O)CBr)[C@@H](O)CBr returned HPGD block 0.3% and ALDH1A1 inh inconclusive.
Screening CC[N+](C)(CC)CC(=O)Nc1c(C)cccc1C returned KDM4E inh 6.9%, HPGD block -18.6% and ALDH1A1 inh -3.9%.
`CN(C)CCC#CC(O)(c1ccccc1)c1ccccc1` gave KDM4E inh 5.0%, PNC assembly inh 50.2, HPGD block -5.5% and ALDH1A1 inh 25.1µM*.
Screening Fc1ccc(CN2CCCCCCC2)cc1F returned KDM4E inh -0.5%, PNC assembly inh inconclusive, HPGD block -5.6% and ALDH1A1 inh 17.8µM*.
Screening COc1ccc(-c2csc(CCN3N=C(C)CC3=O)n2)cc1 returned KDM4E inh inconclusive and ALDH1A1 inh 2µM*.
Screening S=c1[nH]nc(-c2ccccc2)n1/N=C/c1ccc(-c2ccccc2Cl)o1 returned KDM4E inh -11.0%, PNC assembly inh -100.4*, HPGD block 3.16µM* and ALDH1A1 inh 6.7%.
`CC(=O)C1=C(O)C(=O)N(C2CCCCC2)C1c1ccccc1` (stereo unspecified) gave KDM4E inh 1.3%, PNC assembly inh -28.4, HPGD block -17.0% and ALDH1A1 inh 22.4µM*.
`Cc1ccc(C)c2[nH]c(=O)c(CN(Cc3cccs3)C(=S)NCc3ccco3)cc12` gave KDM4E inh inconclusive, PNC assembly inh 50.5, HPGD block -10.1% and ALDH1A1 inh 25.1µM*.
For OC(COCC1COc2ccccc2O1)CN1CCCCC1 (stereo unspecified) the results were KDM4E inh 4.5%, PNC assembly inh inconclusive, HPGD block 1.9% and ALDH1A1 inh 16.9%.
`COc1ccccc1NC1=CC(=O)CC(c2ccccc2)C1` (stereo unspecified) gave KDM4E inh -10.6%, PNC assembly inh -96.0*, HPGD block -5.6% and ALDH1A1 inh -14.0%.
`CCCCCCCCCCCCCCCC(=O)N[C@H](CN1CCOCC1)[C@H](O)c1ccccc1` gave KDM4E inh 0.2%, HPGD block -27.9% and ALDH1A1 inh -6.1%.
`O=C(O)c1ccc(Cl)c(NC(=S)NC(=O)c2ccccc2[N+](=O)[O-])c1` gave KDM4E inh -8.9% and ALDH1A1 inh 22.4µM*.
For C/C=C/COC(=O)c1[nH]c2c(c1C)C(=O)CC(c1ccc(N(C)C)cc1)C2 (stereo unspecified) the results were KDM4E inh -4.6%, PNC assembly inh inconclusive, HPGD block -18.4% and ALDH1A1 inh 5.01µM*.
`COc1ccc(N2C(=O)CC(Nc3ccc(N4CCOCC4)cc3)C2=O)c(OC)c1` (stereo unspecified) gave KDM4E inh -11.3%, PNC assembly inh -87.9*, HPGD block -0.9% and ALDH1A1 inh inconclusive.
Screening O=C(Oc1cc2oc(=O)cc(-c3ccccc3)c2cc1Cl)C1CCCCC1 returned KDM4E inh inconclusive, PNC assembly inh -6.8, HPGD block inconclusive and ALDH1A1 inh inconclusive.
FC(F)(F)c1ccccc1Cl was read as HPGD block -3.9% and ALDH1A1 inh -21.0%.
For CC(C)OC(=O)c1nnc(Cc2ccc(F)cc2)o1 the results were KDM4E inh 1.5%, PNC assembly inh -8.4, HPGD block -21.6% and ALDH1A1 inh 11.6%.
For Clc1ccc(-n2ncc3c(NCc4cccs4)ncnc32)cc1 the results were KDM4E inh 7.0%, PNC assembly inh inconclusive, HPGD block 0.4% and ALDH1A1 inh 1.58µM*.
Screening CC(C)CCN(C(=S)Nc1cccc(F)c1)C1CCN(C(C)C)CC1 returned KDM4E inh 4.0% and ALDH1A1 inh 10.4%.
For O=[N+]([O-])c1ccc(N2CCCCC2)cc1N1CCOCC1 the results were KDM4E inh 5.7%, PNC assembly inh 2.4, HPGD block -15.4% and ALDH1A1 inh 0.7%.
COc1ccc(/C=C/N(CCc2ccc(OC)c(OC)c2)C(=O)C(F)(F)F)cc1 was read as ALDH1A1 inh -20.7%[13.5 µM].
`COc1ccc(C2N(c3cc(Cl)ccc3OC)C(=O)C3CCCN32)cc1` (stereo unspecified) gave KDM4E inh -5.5%, PNC assembly inh 2.0, HPGD block -12.7% and ALDH1A1 inh 10µM*.
Screening CC1(C)Cn2c(nnc2-c2cccc(O)c2)S1 returned KDM4E inh 0.6%, PNC assembly inh 38.7, HPGD block 15.8µM* and ALDH1A1 inh inconclusive.
For CC(=O)N1CCN(C(=O)CC2OC(=O)c3ccccc32)CC1 (stereo unspecified) the results were KDM4E inh -3.3%, PNC assembly inh 7.3, HPGD block inconclusive and ALDH1A1 inh 5.01µM*.
For CN1C(=O)C(O)(CC(=O)c2ccc3c(c2)OCO3)c2ccccc21 (stereo unspecified) the results were KDM4E inh -18.3%, PNC assembly inh -17.6, HPGD block -14.6% and ALDH1A1 inh -0.1%.
Screening O=C(O)C(Cc1ccccc1)Cc1ccccc1 returned HPGD block -9.4% and ALDH1A1 inh 9.9%[13.5 µM].
Screening N#Cc1c2n(c3c(=O)[nH]cnc13)CCCC2 returned KDM4E inh -28.9%, PNC assembly inh inconclusive, HPGD block -13.4% and ALDH1A1 inh -6.0%.
Screening COc1cccc(N2C(=O)CC(Nc3ccc(N4CCOCC4)cc3)C2=O)c1 (stereo unspecified) returned KDM4E inh -13.3%, PNC assembly inh -5.8, HPGD block -1.6% and ALDH1A1 inh -1.2%.
`O=C(C/C(=N/O)c1ccccc1O)C(F)F` gave KDM4E inh 2.1%, PNC assembly inh 7.4, HPGD block 15.8µM* and ALDH1A1 inh 7.3%.
Cc1ccc(NC(=O)Nc2cc(S(C)(=O)=O)ccc2Cl)cc1 was read as KDM4E inh -2.5%.
For O=C1C2C3C=CC(C3=C3CCCCC3)C2C(=O)N1Cc1ccccc1 (stereo unspecified) the results were KDM4E inh -22.2%, PNC assembly inh -18.3, HPGD block -23.1% and ALDH1A1 inh 6.31µM*.
Screening O=C(/C=C/c1ccco1)Nc1ccccn1 returned KDM4E inh -3.5%, PNC assembly inh inconclusive, HPGD block -21.1% and ALDH1A1 inh -5.8%.
Screening CCN(CC)C(=O)c1ccc(NS(=O)(=O)c2ccccc2)cc1 returned KDM4E inh 4.1%, PNC assembly inh 8.0, HPGD block -26.1% and ALDH1A1 inh 2.2%.
`CCc1ccc(N(CC(=O)NCc2ccc(F)cc2)C(=O)c2csnn2)cc1` gave KDM4E inh 5.2% and ALDH1A1 inh inconclusive.
`N#CCCn1c(Cl)nc2ccccc21` gave KDM4E inh 1.0%, PNC assembly inh -86.0*, HPGD block -7.2% and ALDH1A1 inh -4.8%.
For O=Cc1ccc(-n2nncc2-c2ccc([N+](=O)[O-])cc2)cc1 the results were KDM4E inh -0.9% and ALDH1A1 inh 12.6µM*.

Assay outcomes: PubChem, National Center for Advancing Translational Sciences (NCATS)
